Source: PubChem BioAssay
Tg IFNy HTS: T. gondii growth inhibition with IFN-gamma, primary screen, cell-based; Toxoplasma gondii growth in IFN-gamma-treated host cells; stronger effect = lower value; activity change, negative = inhibition, % (no concentration beside the values); actives 3.8% (n = 69,000); in the data active means activity change below about -70%, passing the limit was not always enough;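 further: host cells are HeLa cells infected with Toxoplasma gondii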
Each line names hits and unclear results; the compound was inactive in the other large screens; ! = a repeat was not active. Many of the other results were omitted from the sample, so hits are more common in it than they were.

CCOC(=O)c1nc(-c2cccc(-n3cccc3)c2)no1	none
Cc1ccc(Nc2nc(C(=O)Nc3cccc(C)c3)nc3ccccc23)cc1	none
C[C@H](CO)N1C[C@H](C)[C@H](CN(C)C(=O)Nc2cccc(F)c2)Oc2cc(C#CC3(O)CCCC3)ccc2S1(=O)=O	none
CC(C)c1ccc(C(NC(=O)CCc2ccccc2)c2ccc3cccnc3c2O)cc1 (stereo not given)	Tg IFNy HTS -102
CCOc1cccc(C2c3[nH]c4ccccc4c3CCN2C(=O)c2ccc3c(c2)OCO3)c1 (stereo not given)	none
COc1ccc(-c2c(C)c3ccc(OCC(C)=O)cc3oc2=O)cc1	none
CC(C)(C)c1ccc(C(O)CCCN2CCC(C(O)(c3ccccc3)c3ccccc3)CC2)cc1 (stereo not given)	Tg IFNy HTS -91!
CCCCOc1ccc(CNC(=O)c2ccc(-c3nc(CN4CCc5ccccc54)c(C)o3)cc2)cc1	Tg IFNy HTS -94
Cc1c(Cc2c(Cl)cccc2Cl)c(=O)oc2cc(O)ccc12	Tg IFNy HTS -70.8
C=CCn1c(=O)c(C(=O)NCc2ccc(C(=O)O)cc2)c(O)c2ccccc21	none
CCCCCc1ccc(-c2ccc(SC(F)F)nn2)cc1	none
O=C(Nc1cccnc1)c1cc(-c2cnc(-c3ccccc3)nc2)cn1CC1CC1	Tg IFNy HTS -77.5
CO[C@H]1CN(C(=O)C2(c3ccc(Cl)cc3)CCC2)CC[C@H]1N	none
Cc1nc(-c2cccc(F)c2)sc1CCNS(=O)(=O)c1ccc(Br)cc1	none
O=C(NC1CCCC1)c1nc2c(o1)CN(C(=O)CCO)C2	none
COc1cc2sc(NC(=O)Cc3c(C)noc3C)nc2cc1Cl	Tg IFNy HTS -79
Cc1sc(NC(=O)C(C)C)c(C(=O)N[C@@H]2C[C@@H](CO)N(C)C2)c1C	none
O=C(NCCSCc1ccco1)c1cnn(-c2ccccc2)c1C(F)(F)F	none
Cc1nc2ccc(C(=O)N3CCCC(NC(=O)c4cnccn4)CC3)cc2[nH]1 (stereo not given)	none
CCc1nc(CN(C)C(=O)C2CC(C(C)C)=NO2)no1 (stereo not given)	none
O=C(Nc1ccccc1)c1cc2n(n1)CCN(C(=O)c1csnn1)C2	none
CC(=O)c1ccc2c(c1)N(CCCN(C)C)c1ccccc1S2	none
CC(C)NC(=O)[C@H]1C[C@H]2CCN(CCOCc3ccccc3)C[C@@H]2O1	none
CN1C(=O)CC(c2ccncc2)C12CCN(CCO)CC2 (stereo not given)	none
OC1(c2ccc(-c3cccc4ccnn34)cc2)CCNCC1	none
CC(=O)N1CCCC[C@@H]2[C@H]1[C@@H](c1ccccc1)CCN2Cc1ccncc1	none
C[C@H](CO)N1C[C@H](C)[C@@H](CN(C)C(=O)C2CCCCC2)OCCCC[C@H](C)Oc2ccc(NS(=O)(=O)c3ccccc3)cc2C1=O	Tg IFNy HTS -78
CC1(C(=O)NCc2nnc3n2CCCCC3)CC(c2ccccc2Cl)=NO1 (stereo not given)	none
Cc1ccccc1NC(=O)N1C[C@@H](O)[C@H](NCc2ncccc2C)C1	none
Cc1cccc(NC(=O)c2ccc3ccc(N4CCN(CC5CC5)CC4)n3c2)c1	none
COc1ccc(S(=O)(=O)N2CCN(C(=O)c3noc(C)c3CN(C)C)CC2)cc1	none
CNc1nc(C2CCCN2S(=O)(=O)c2ccc(OC)cc2)nc2c1CCN(C)C2 (stereo not given)	none
O=C(Nc1ccc(OC(F)(F)F)cc1)c1cnn(-c2ccc(Cl)cc2)c1C(F)(F)F	Tg IFNy HTS -86.3
COCCC(=O)Nc1ccc(-c2nc(Cn3cccn3)c(C)o2)cc1	none
CCCCCCCCCCCCCCCC[N+](C)(C)CCN(Cc1ccc(OC)cc1)c1ncccn1	Tg IFNy HTS -84
COc1ccc2c(c1)OCC(Cc1ccc(O)c(OC)c1)C2=O (stereo not given)	none
CC(C)N(C)Cc1nnc2n1CCN(C(=O)c1cccs1)CC2	none
O=C(Cc1ccc(CO)cc1)N1CC(Oc2ccccc2F)C1	none
Cc1cc(NC(=O)c2ccccc2)no1	none
COc1ccc(CN2C[C@@H]3CCN(C(=O)c4ccn[nH]4)CC[C@H]3S2(=O)=O)cc1	none
O=C(CCCC(=O)NCc1cccs1)NCc1cccs1	none
C[C@@H]1CCCCO[C@@H](CN(C)S(=O)(=O)c2ccc(Cl)cc2)[C@@H](C)CN([C@@H](C)CO)C(=O)c2cc(NC(=O)Nc3ccc(C(F)(F)F)cc3)ccc2O1	none
Cc1cc(C)cc(S(=O)(=O)N2CCc3nc(-c4ccccc4)sc3C2)c1	none
CC1Cc2ccccc2N1S(=O)(=O)c1cc2c3c(c1)CCC(=O)N3CCC2 (stereo not given)	none
Cn1cc(-c2csc(NC(=O)CCc3nc4cc(Cl)ccc4n3C)n2)cn1	none
Cc1ccsc1CN(C)Cc1ccc(C(=O)Nc2cnn(C)c2)cc1	Tg IFNy HTS -84.2
C/C=C/C(=O)Nc1ccccc1-c1cccc(-n2cccn2)c1	none
CCCS(=O)(=O)N1CCCC2(CC(Nc3nccs3)CO2)C1 (stereo not given)	none
CCS(=O)(=O)N1CCC2(CCC2NC(=O)c2cnccn2)CC1 (stereo not given)	none
FC(F)(F)c1cccc(N2CCN(c3nc(-c4ccc(Cl)cc4)nc4ccccc34)CC2)c1	none
CCOc1cccc(C2c3[nH]c4ccccc4c3CCN2C(=O)COc2ccccc2)c1 (stereo not given)	none
Cc1oc(C2CCN(C(=O)c3ccncc3)CC2)nc1C(=O)N1CCCC1	none
Cc1ccnc(C(NC(=O)c2ccc(O)c(Cl)c2)C2CC2)c1 (stereo not given)	none
COc1ccc(-c2nc(C)c(CCNC(=O)C(=O)Nc3ccc(F)cc3)s2)cc1	none
CCCNC(=O)c1nc(Nc2ccc(CC)cc2)c2ccccc2n1	Tg IFNy HTS -83
Cc1nc(-c2ccccn2)nc(N2CCN(CCO)CC2)c1Cl	none
CC1(C)CN=C(N2CCN(c3c4c(c(C#N)c5nc6ccccc6n35)CCC4)CC2)S1	none
COc1cc(C2c3c([nH]c(=O)[nH]c3=O)Nc3ccc4ccccc4c32)ccc1OC(C)=O (stereo not given)	Tg IFNy HTS -112
CSc1nc(N)nc(COc2ccccc2Cl)n1	none
CC[C@@]1(O)C(=O)OCc2c1cc1n(c2=O)Cc2cc3cc(O)ccc3nc2-1	Tg IFNy HTS -90
Cc1nc(C)c(CC(=O)Nc2ncc(Cc3ccc(F)cc3)s2)s1	Tg IFNy HTS -80
COC(=O)c1ccc(Cl)cc1NC(=O)COc1nc(C)nc2ccccc12	none
CCOC(=O)c1cc(CSc2n[nH]c(=O)n2-c2ccccc2C(F)(F)F)on1	none
COC(F)(C(=O)NC12CC3CC(CC(C3)C1)C2)C(F)(F)F (stereo not given)	none
Cn1cc(CN2CCC(C(O)(c3ccccc3)c3ccccc3)CC2)cn1	none
Cn1cc(/C=C/C(=O)N(Cc2ccsc2)C(C)(C)C)cn1	none
CCN(CC)Cc1cn2c(n1)CN(C1CCOC1)CC2 (stereo not given)	none
CN(Cc1ccccc1C(=O)O)C1CC(C)(C)NC(C)(C)C1	none
C[C@@H]1CCCCO[C@@H](CN(C)S(=O)(=O)c2ccc(Cl)cc2)[C@H](C)CN([C@@H](C)CO)C(=O)c2cc(NC(=O)Nc3ccc(C(F)(F)F)cc3)ccc2O1	none
